“And” between values parts separate entries of the source, which are not always exact repeats. Equal values may be shown once. Inconclusive results are not listed. The source made the active and inactive calls. Unless noted, calls follow the shape of the dose curve; as a rule, active = well fitted curve in the direction sought with a large enough effect in the repeat runs; inconclusive = weak or mixed curves; inactive = no such curve, though single readings can be large; an effect the other way counts as inactive or inconclusive.
Assays:
[1] = target: Luciferin 4-monooxygenase (Photinus pyralis) (UniProt P08659); test: qHTS assay to identify small molecule inhibitors of firefly luciferase (AID 1224835); also: nearly all actives have a fitted effect of over 25% in size; also: potency is read from the fitted curve at half-maximal effect
Sequence of Luciferin 4-monooxygenase (Photinus pyralis) (P08659 whole entry, looked up): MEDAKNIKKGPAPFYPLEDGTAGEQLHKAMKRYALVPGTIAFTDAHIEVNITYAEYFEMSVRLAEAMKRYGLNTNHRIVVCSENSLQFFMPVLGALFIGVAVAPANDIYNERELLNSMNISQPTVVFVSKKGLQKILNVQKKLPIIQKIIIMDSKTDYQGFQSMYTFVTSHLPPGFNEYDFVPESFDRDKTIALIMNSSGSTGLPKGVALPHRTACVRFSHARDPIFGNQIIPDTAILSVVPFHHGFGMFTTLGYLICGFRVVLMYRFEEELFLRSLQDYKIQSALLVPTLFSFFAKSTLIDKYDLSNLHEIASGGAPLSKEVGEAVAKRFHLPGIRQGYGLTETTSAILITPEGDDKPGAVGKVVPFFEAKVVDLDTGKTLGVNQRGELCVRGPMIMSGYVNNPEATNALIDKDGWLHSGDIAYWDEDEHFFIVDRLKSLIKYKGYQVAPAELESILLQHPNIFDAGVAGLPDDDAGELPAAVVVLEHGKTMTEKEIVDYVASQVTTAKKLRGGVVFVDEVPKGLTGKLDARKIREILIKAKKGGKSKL
Method in brief: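 Biochemical qHTS: compounds run as interplate titrations against purified firefly enzyme, with D-luciferin and ATP each at its KM concentration. Light output recorded by CCD imaging.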

[2] = qHTS assay to identify small molecule agonists of the constitutive androstane receptor (CAR) signaling pathway - cell viability counter screen (AID 1224836); also: nearly all actives have a fitted effect of over 45% in size; also: potency is read from the fitted curve at half-maximal effect
Method in brief: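 Multiplexed viability check: HepG2-CYP2B6-hCAR cells, 15-point compound dosing, 0.75 uM PK11195 final, 23 h at 37 C, CellTiter-Fluor fluorescence.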

[3] = qHTS assay to identify small molecule antagonists of the constitutive androstane receptor (CAR) signaling pathway - cell viability counter screen (AID 1224837); also: nearly all actives have a fitted effect of over 45% in size; also: potency is read from the fitted curve at half-maximal effect
Method in brief: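 Cells are seeded, rested 4 hr at 37 C/5% CO2, dosed with compound (15-point series) and 50 nM CITCO, incubated a further 23 hr, and then CellTiter-Fluor reagent is added before fluorescence is read. The line is HepG2 with stable hCAR and CYP2B6-2.2kb.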

[4] = target: Nuclear receptor subfamily 1 group I member 3 (Homo sapiens) (UniProt Q14994); test: qHTS assay to identify small molecule antagonists of the constitutive androstane receptor (CAR) signaling pathway (AID 1224838);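 also: HepG2 cells stably expressing hCAR with CYP2B6 luciferase reporter stimulated by CITCO; nearly all actives have a fitted effect of over 40% in size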; also: potency is read from the fitted curve at half-maximal effect
Sequence of Nuclear receptor subfamily 1 group I member 3 (Homo sapiens) (Q14994 whole entry, looked up): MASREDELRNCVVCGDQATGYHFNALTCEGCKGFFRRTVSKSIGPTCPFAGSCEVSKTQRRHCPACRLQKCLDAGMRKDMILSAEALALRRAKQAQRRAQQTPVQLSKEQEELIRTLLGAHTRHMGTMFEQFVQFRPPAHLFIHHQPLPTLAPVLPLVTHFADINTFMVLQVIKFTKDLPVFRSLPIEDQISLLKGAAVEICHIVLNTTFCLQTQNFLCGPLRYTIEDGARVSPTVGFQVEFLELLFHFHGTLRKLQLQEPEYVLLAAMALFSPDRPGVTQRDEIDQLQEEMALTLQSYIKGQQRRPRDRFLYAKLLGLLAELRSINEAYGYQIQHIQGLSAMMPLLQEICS
Method in brief: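 Luminescence from a CYP2B6-2.2kb promoter reporter in hCAR-expressing HepG2 cells reflects CAR signaling. Cells received compounds at 15 concentrations and 50 nM CITCO (final), then incubated 24 h at 37 C/5% CO2.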

[5] = target: Nuclear receptor subfamily 1 group I member 3 (Homo sapiens) (UniProt Q14994); test: qHTS assay to identify small molecule agonists of the constitutive androstane receptor (CAR) signaling pathway (AID 1224839); also: nearly all actives have a fitted effect of over 15% in size; also: potency is read from the fitted curve at half-maximal effect;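 as to activation: HepG2 cells stably carrying human CAR and a CYP2B6 luciferase reporter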
Method in brief: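 Using human hepatoma HepG2 cells engineered with hCAR and a CYP2B6-2.2kb reporter, 15-concentration compound series were incubated 24 h alongside PK11195 at 0.75 uM final, with luminescence quantified afterwards.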

[6] = qHTS assay to identify small molecule antagonists of the estrogen related receptor signaling pathway with the pleiotropic PPARgamma coactivator (PGC) from Tox21 10K library - cell viability counter screen (AID 1224840; active = well fitted cell-killing curve with a large enough effect in the repeat runs, not every such curve was filed as active; also: nearly all actives have a fitted effect of over 40% in size; also: potency is read from the fitted curve at half-maximal effect)
Method in brief: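 Cell viability is measured by CellTiter-Fluor fluorescence in PGC/ERR cells that receive compounds after a 6-hour attachment period and are then incubated 17.5 hours at 37 C.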

[7] = qHTS assay to identify small molecule antagonists of the estrogen related receptor signaling pathway with the pleiotropic PPARgamma coactivator (PGC) from Tox21 10K library (AID 1224841; call rule not given here; also: actives are mostly falling curves and most rising ones were filed inactive; nearly all actives have a fitted effect of over 50% in size; also: potency is read from the fitted curve at half-maximal effect)
Method in brief: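 Cells stably carrying the PGC/ERR reporter, seeded at 2,000 per well, received pin-transferred compounds 6 h post-plating. Exposure lasted 18 h at 37 C. Signal: One-Glo luminescence.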

[8] = qHTS assay to identify small molecule agonists of the estrogen related receptor signaling pathway with the pleiotropic PPARgamma coactivator (PGC) from Tox21 10K library (AID 1224842); also: nearly all actives have a fitted effect of over 15% in size; also: potency is read from the fitted curve at half-maximal effect
Method in brief: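 PGC/ERR reporter cell line, 2,000 cells per well, incubated 6 h at 37 C before 23 nL compound in DMSO was added. After 18 h at 37 C, One-Glo luminescence read following 30 min at room temperature.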

[9] = target: Thyrotropin receptor (Homo sapiens) (UniProt P16473); test: qHTS assay to identify small molecule agonists of the thyroid stimulating hormone receptor (TSHR) signaling pathway (AID 1224843; calls by dose curve; also: nearly all actives have a fitted effect of over 45% in size; also: potency is read from the fitted curve at half-maximal effect)
Sequence of Thyrotropin receptor (Homo sapiens) (P16473 whole entry, looked up): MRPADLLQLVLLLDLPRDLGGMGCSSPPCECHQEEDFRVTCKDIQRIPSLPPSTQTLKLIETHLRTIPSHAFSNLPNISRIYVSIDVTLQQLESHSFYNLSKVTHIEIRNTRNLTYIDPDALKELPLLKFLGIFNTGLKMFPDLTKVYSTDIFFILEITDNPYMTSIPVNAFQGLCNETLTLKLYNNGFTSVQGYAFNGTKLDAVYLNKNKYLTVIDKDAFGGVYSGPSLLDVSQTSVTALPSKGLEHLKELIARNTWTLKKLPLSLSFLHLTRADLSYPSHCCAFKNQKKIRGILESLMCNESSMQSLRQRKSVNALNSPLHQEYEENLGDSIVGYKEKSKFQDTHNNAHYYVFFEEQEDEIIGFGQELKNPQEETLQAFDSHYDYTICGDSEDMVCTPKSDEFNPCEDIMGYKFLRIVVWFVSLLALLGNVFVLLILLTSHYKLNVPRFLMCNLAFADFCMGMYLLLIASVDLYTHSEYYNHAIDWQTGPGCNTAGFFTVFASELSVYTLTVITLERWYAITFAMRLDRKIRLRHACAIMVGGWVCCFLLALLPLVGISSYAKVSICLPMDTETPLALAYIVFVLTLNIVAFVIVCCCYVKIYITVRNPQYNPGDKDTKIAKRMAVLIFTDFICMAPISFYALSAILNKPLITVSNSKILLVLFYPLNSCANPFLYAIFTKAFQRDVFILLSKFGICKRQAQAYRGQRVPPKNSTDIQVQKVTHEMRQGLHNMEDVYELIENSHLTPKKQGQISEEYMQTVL
Method in brief: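 HEK293/TSHR, 800 cells/well; cpd 30 min RT; add cAMP-d2 + anti-cAMP-cryptate, 1 h RT; fluorescence read on plate reader. 15-pt titration, n=3.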

[10] = qHTS assay to identify small molecule agonists of the hypoxia (HIF-1) signaling pathway - cell viability counter screen (AID 1224844; calls by dose curve; also: nearly all actives have a fitted effect of over 50% in size)
Method in brief: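 Viability counter screen: HRE-bla ME-180 cells plated 5 hrs before compound addition, treated 17 hrs at 37C and 5% CO2, then CellTiter-Glo added after the FRET reporter read; luminescence after 30 min.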

[11] = qHTS assay to identify small molecule agonists of H2AX (AID 1224845; active = well fitted activation curve with a large enough effect in the signal ratio in the repeat runs, not every such curve was filed as active; the % refers to the signal ratio)
Method in brief: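 Wild-type CHO-K1 cells, plated overnight, exposed 3hr at 37C to 15 concentrations (0.76% DMSO final). Lysed, then HTRF anti-pH2AX (S139) cryptate and anti-H2AX-d2 antibodies, 24 hr room temperature; 665/620 nm emission read.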

[12] = qHTS assay to identify small molecule agonists of the hypoxia (HIF-1) signaling pathway (AID 1224846; active = well fitted activation curve with a large enough effect in the signal ratio in the repeat runs, not every such curve was filed as active; the % refers to the signal ratio)
Method in brief: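 Agonist mode reporter screen. ME-180 cells stably expressing bla under HRE control received test compounds in DMSO for 17 hrs (37C, 5% CO2), and beta-lactamase activity was then detected with the CCF4-AM FRET substrate.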

[13] = qHTS assay to identify small molecule agonists of H2AX - cell viability counter screen (AID 1224847; calls by dose curve; also: nearly all actives have a fitted effect of over 30% in size; also: potency is read from the fitted curve at half-maximal effect)
Method in brief: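 After overnight plating of 1000 CHO-K1 cells per well, a 15-concentration compound series was applied for 3 hr at 37C. Luminescence from CellTiter-Glo, read following 30 min at room temperature, reflected cell viability.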

[14] = qHTS assay to identify small molecule antagonists of the estrogen related receptor (ERR) signaling pathway from Tox21 library (AID 1224848); also: nearly all actives have a fitted effect of over 50% in size; also: potency is read from the fitted curve at half-maximal effect
Method in brief: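 Compounds dissolved in DMSO are pin-transferred onto ERR reporter cells (2,000 per well) that have settled for 6 h at 37 C. Plates then incubate 18 h at 37 C before ONE-Glo luciferase reagent and a luminescence read 30 min later.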

[15] = qHTS assay to identify small molecule agonists of the estrogen related receptor (ERR) signaling pathway from Tox21 library (AID 1224849; calls by dose curve; also: nearly all actives have a fitted effect of over 15% in size); conditions: ERR reporter cell line, ONE-Glo luciferase, 18 h
Method in brief: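 Quantitative HTS in agonist format: NTP ERR cell line, compounds transferred in DMSO after 6 h plating, 18 h incubation at 37 C, ONE-Glo luminescence endpoint.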

[16] = qHTS RealTime-Glo MT Cell Viability Assay in HEK293 cells - 32 hour (AID 1224868); also: nearly all actives have a fitted effect of over 50% in size; also: potency is read from the fitted curve at half-maximal effect
Method in brief: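 HEK293 cells seeded with NanoLuc/prosubstrate reagent, rested 5 h at 37 C, then dosed and kept at 37 C up to 40 h. Nonlytic real-time luminescence from viable cells read at 0, 8, 16, 24, 32 and 40 h.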

[17] = A CellTox Green Cytotoxicity Assay to monitor cytotoxicity in HEK293 cells - 0 hour (AID 1224869); also: nearly all actives have a fitted effect of over 50% in size
Method in brief: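 Dead-cell fluorescence measured kinetically: asymmetric cyanine dye, HEK293, 600 cells/well, 5 h settle, 23 nL cpd/DMSO, 37 C, reads 0–40 h every 8 h.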

[18] = qHTS RealTime-Glo MT Cell Viability Assay in HepG2 cells - 40 hour (AID 1224870); also: nearly all actives have a fitted effect of over 50% in size; also: potency is read from the fitted curve at half-maximal effect
Method in brief: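 HepG2 cells (600/well) mixed with RealTime-Glo MT reagent, settled 5 h at 37 C/5% CO2 before compound addition. Nonlytic NanoLuc luminescence from viable-cell prosubstrate reduction read repeatedly during 40 h treatment at 37 C.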

[19] = qHTS assay to identify small molecule antagonists of the estrogen related receptor (ERR) signaling pathway from Tox21 library - cell viability counter screen (AID 1224834); also: nearly all actives have a fitted effect of over 30% in size; also: potency is read from the fitted curve at half-maximal effect
Method in brief: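 Compounds in DMSO were pinned onto ERR cells that had been incubated for 6 h, and the plates were held at 37 C for 17.5 h. CellTiter-Fluor reagent was then added and fluorescence was measured after 30 min.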

[20] = qHTS RealTime-Glo MT Cell Viability Assay in HepG2 cells - 24 hour (AID 1224867); also: nearly all actives have a fitted effect of over 50% in size; also: potency is read from the fitted curve at half-maximal effect
Method in brief: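 HepG2 cells (600/well) were dispensed with RealTime-Glo reagents, incubated 5 h at 37 °C, then treated with compounds in DMSO for up to 40 h. Nonlytic NanoLuc luminescence reflecting viable cells was read at each stated time point.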
% is scaled to controls: 0 for no effect and ±100 for the full control effect.

Cc1occc(=O)c1OC(=O)C(C)C
inactive: Potency [1] | Potency [2] | Potency [3] | Potency [4] | Potency [5] | Potency [6] | Potency [7] | Potency [8] | Potency [9] | Potency [10] | Potency [11] | Potency [12] | Potency [13] | Potency [14] | activity change, positive = activation ([15]; at 92.4 µM (top of the series)) 1.53% | Potency [16] | Potency [17] | Potency [18]

c1ccc2cc3c(ccc4ccccc43)cc2c1
active: Potency [1] 5.66 µM and 8.94 µM | Potency [5] 30.7 µM and 27.3 µM
inactive: Potency [19] | Potency [3] | Potency [4] | Potency [6] | Potency [9] | Potency [10] | Potency [11] | Potency [12] | Potency [13] | Potency [20] | Potency [16] | Potency [17] | Potency [18]

CCCCCCCCCCCCCC[P+](CCCC)(CCCC)CCCC
active: Potency [19] 21.6 µM and 27.3 µM | Potency [2] 19.2 µM and 24.3 µM | Potency [3] 17.1 µM and 27.3 µM | Potency [4] 12.1 µM and 15.4 µM | Potency [6] 21.6 µM and 27.3 µM | Potency [20] 21.8 µM and 13.8 µM | Potency [16] 173 nM and 219 nM | Potency [18] 21.8 µM and 11 µM
inactive: Potency [5] | Potency [9] | Potency [17]

O
inactive: Potency [19] | Potency [2] | Potency [3] | Potency [6] | Potency [9] | Potency [10] | Potency [11] | Potency [12] | Potency [13] | Potency [20] | Potency [16] | Potency [17] | Potency [18]

Cc1cc(OCCOCC[N+](C)(C)Cc2ccccc2)ccc1C(C)(C)CC(C)(C)C
active: Potency [19] 54.2 µM and 16.8 µM | Potency [6] 48.3 µM | Potency [7] 30.5 µM and 7.5 µM | Potency [9] 27.1 µM and 15 µM | Potency [14] 13.6 µM and 6.68 µM | Potency [16] 10.9 µM and 7.56 µM | Potency [18] 12.2 µM and 8.49 µM
inactive: Potency [1] | Potency [4] | Potency [5] | Potency [8] | Potency [11] | activity change, positive = activation ([15]; at 42.5 µM (top of the series)) -54.7% | activity change, positive = activation ([15]; at 92.4 µM (top of the series)) -79.5% | Potency [17]

CC(C)(C)c1cc(C(C)(C)C)c(O)c(C(C)(C)C)c1
active: Potency [5] 12.2 µM | Potency [13] 101 µM
inactive: Potency [19] | Potency [1] | Potency [3] | Potency [6] | Potency [9] | Potency [17] | Potency [18]

O=Nc1ccc(Nc2ccccc2)cc1
inactive: Potency [3] | Potency [4] | Potency [14] | Potency [17]
active: Potency [19] 19.4 µM and 24.3 µM | Potency [1] 35.8 µM and 39.9 µM | Potency [5] 17.2 µM | Potency [6] 15.4 µM and 19.3 µM | Potency [8] 9.69 µM | Potency [13] 50.8 µM | activity change, positive = activation ([15]; at 92.4 µM (top of the series)) -76% | Potency [16] 6.2 µM and 9.77 µM

Source: PubChem BioAssay (Tox21)
